GalR3 antagonist: human GalR3 antagonism; inhibition, % at 3 µM; 0.44% of 360,000 active; HEK293 GalR3-CNG cAMP membrane potential fluorescence; galR3 body fused to GalR1 C-terminus; AID 651719;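 active means inhibition above the screen-wide average plus 3 SD, cut at about 13% in these data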;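 further: forskolin and galanin both at EC90 stimulate the cells; cAMP rise reported by CNG channel membrane potential dye signal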
NCOA1 inh: human NCOA1 inhibition | Q15788 | HEK293 GAL4-SRC1 luciferase reporter, luminescence | inhibition, % at 3.6 µM | 0.12% of 360,000 active;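 active means inhibition above the campaign mean plus 3 SD, with each screening campaign given its own cutoff, cut at about 60% in these data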
LRH-1 inv ag: inverse agonists of human LRH-1 (NR5A2). O00482. inhibition, % at 3.6 µM. HEK293T StAR-luciferase reporter, LRH-1 transfected, 24 h. AID 602396. 0.13% of 360,000 active;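 active means inhibition above the mean inhibition of all tested compounds plus 3 SD, cut at about 73% in these data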
SRC3 inh: human NCOA3 inhibition; Q9Y6Q9; HEK293 GAL4-SRC3 luciferase reporter, luminescence; inhibition, % at 3.6 µM; 0.17% of 360,000 active; AID 588352;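 active means inhibition above a per-campaign cutoff, the mean of all compounds plus 3 SD, cut at about 60% in these data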;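 further: higher means less SRC3-driven luciferase light from the GAL4 reporter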
COUP-TFII inh: inhibitors of human COUP-TFII (NR2F2). inhibition, % at 8.6 µM. HEK293T NGFI-A luciferase reporter, luminescence. 0.7% of 370,000 active;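 active means inhibition above a per-plate cutoff, mean inhibition of test wells between control levels plus 3 SD, cut at about 38% in these data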;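 further: cells cotransfected with COUP-TFII expression vector driving the NGFI-A reporter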
NCOA2 inhibitor: human SRC2 (NCOA2) inhibition; inhibition, % at 9 µM; 0.17% of 370,000 active; AID 651957; HEK293 GAL4-SRC2 luciferase reporter, luminescence; Q15596;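 active means inhibition above the mean inhibition of all tested compounds plus 3 SD, set per campaign, cut at about 52% in these data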
GalR3 conf: GalR3 (human) antagonism, confirmation. shares compounds with GalR3 antagonist. HEK293 GalR3 CNG cAMP biosensor, membrane potential fluorescence; galR3 fused to GalR1 carboxy tail; challenged with forskolin and galanin at EC90. inhibition, % at 3 µM. 59% of 1,600 active. AID 652245;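 active means inhibition above the primary screen's cutoff, the mean inhibition of all screened compounds plus 3 SD, cut at about 13% in these data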
HEK-CNG parental: parental cell agonism counter-screen for GalR3 antagonists; AID 652268; HEK293-CNG parental cells, cAMP membrane potential fluorescence; normalised: DMSO wells 0%, forskolin wells 100%; shares compounds with GalR3 antagonist; 10% of 1,600 active; activation, % at 3 µM; in the data active means activation above about 1.3%
Gal4-VP16 ctr: counter-screen for COUP-TFII antagonists: inhibitors of VP16; 25% of 2,500 active; HEK293 Gal4-VP16 luciferase reporter, luminescence; shares compounds with COUP-TFII inh; inhibition, % at 8.5 µM; in the data active means inhibition above about 13%
NR2F2 inh conf: confirmation of human COUP-TFII (NR2F2) inhibitors | shares compounds with COUP-TFII inh | 45% of 2,500 active | HEK293 NGFI-A luciferase reporter, luminescence | inhibition, % at 8.5 µM;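 active means mean inhibition over three repeats above a set limit taken from the earlier primary screen, cut at about 38% in these data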
Of the large screens only hits and unclear results are named; the others gave an inactive call (follow-up assays come after a bar, where shown). In the library only some 1.1% were active in any assay of this set; here they are far more common.

C#Cc1ccc(NC(=O)C2(C)CCN2C(=O)Cc2ccc(C(C)(C)C)cc2)cc1 (configuration not stated)	GalR3 antagonist 26.5, COUP-TFII inh 61.5 | GalR3 conf 94.1 | HEK-CNG parental inactive | Gal4-VP16 ctr inactive | NR2F2 inh conf 42.9
CCCCCCCn1c2c(c(=N)c3ccccc31)CCC2	GalR3 antagonist 42.0, LRH-1 inv ag 78.8, SRC3 inh 63.5, COUP-TFII inh 73.7 | GalR3 conf 58.0 | HEK-CNG parental 7.3 | Gal4-VP16 ctr 25.2 | NR2F2 inh conf 74.8
Cc1cc(-c2nnc3n2N=C(c2ccc(-c4ccccc4)cc2)CS3)n[nH]1	none
Cc1nn(C)c(C(=O)NCc2ccc(Cl)cc2)c1Cl	GalR3 antagonist 81.6, COUP-TFII inh 60.6 | GalR3 conf 100.4 | HEK-CNG parental inactive | Gal4-VP16 ctr inactive | NR2F2 inh conf 43.8
CCC(=O)c1ccc(OCC(O)Cn2c(C)nc3ccccc32)cc1 (configuration not stated)	GalR3 antagonist 56, COUP-TFII inh 59 | GalR3 conf inactive | HEK-CNG parental inactive | Gal4-VP16 ctr inactive | NR2F2 inh conf inactive
COc1cc(C=Nn2c(-c3n[nH]c4c3CCC4)n[nH]c2=S)ccc1OCc1ccccc1	none (no result: GalR3 antagonist, NCOA1 inh, LRH-1 inv ag, SRC3 inh)
O=Cc1c(Cl)nc2ccccn12	none
COc1ccc(-[n+]2c(C)cc(/C=C3\Sc4ccccc4N3C)cc2C)cc1	GalR3 antagonist 81.8, NCOA1 inh 70.7, LRH-1 inv ag 98.4, SRC3 inh 74.5, COUP-TFII inh 82.3 | GalR3 conf 103.0 | HEK-CNG parental inactive | Gal4-VP16 ctr inactive | NR2F2 inh conf 66.5
Cc1nc2ccc(NC(=O)c3cc(S(=O)(=O)N(C)c4ccccc4)ccc3Cl)cc2s1	GalR3 antagonist 77.9, COUP-TFII inh 77.8 | GalR3 conf 111.9 | HEK-CNG parental inactive | Gal4-VP16 ctr inactive | NR2F2 inh conf 69.4
COc1ccccc1-[n+]1c(C)cc(/C=C2\Sc3ccccc3N2C)cc1C	GalR3 antagonist 44.0, NCOA1 inh 62.2, LRH-1 inv ag 84.2, SRC3 inh 69.2, COUP-TFII inh 81.9 | GalR3 conf 107.2 | HEK-CNG parental inactive | Gal4-VP16 ctr inactive | NR2F2 inh conf 89.3
Cc1ccc(NC(=O)c2cccc3c2-c2ccccc2C3=O)c(C)c1	none (no result: GalR3 antagonist, NCOA1 inh, LRH-1 inv ag, SRC3 inh)
O=C1[C@@H](C2CCCCC2)[C@@H]2c3ccccc3C=NN2[C@@H]2c3ccccc3C=NN12	none (no result: GalR3 antagonist, NCOA1 inh, LRH-1 inv ag, SRC3 inh)
COc1ccc(CN(CCN2CCOCC2)C(=O)c2cc(F)ccc2C)cc1OC	none (no result: GalR3 antagonist, NCOA1 inh, LRH-1 inv ag, SRC3 inh)
Cc1nnsc1C(=O)NC1CCCc2c1cnn2-c1ccc(C(C)(C)C)cc1 (configuration not stated)	GalR3 antagonist 108.2, COUP-TFII inh 65.2 | GalR3 conf 110.8 | HEK-CNG parental inactive | Gal4-VP16 ctr inactive | NR2F2 inh conf 66.2
O=C(NC1CCN(Cc2ccccc2)CC1)c1cccc(S(=O)(=O)Nc2ccc(F)cc2)c1	GalR3 antagonist 17, COUP-TFII inh 55 | GalR3 conf 54 | HEK-CNG parental inactive | Gal4-VP16 ctr inactive | NR2F2 inh conf inactive
CN(C)S(=O)(=O)Oc1cccc(C(=O)Nc2ccc(Cl)cc2)c1	GalR3 antagonist 27.7, COUP-TFII inh 44.8 | GalR3 conf 51.2 | HEK-CNG parental inactive | Gal4-VP16 ctr inactive | NR2F2 inh conf inactive
COCC(=O)N(C)[C@H]1C[C@H]2c3[nH]c4c(-c5ccc6c(c5)OCO6)cccc4c3CCN2C(=O)[C@H]1[C@H](C)O	none (no result: GalR3 antagonist, NCOA1 inh, LRH-1 inv ag, SRC3 inh)
CCCn1c(NC(=O)c2ccccc2)nc(Cc2ccccc2)c1Cc1ccccc1	none (no result: GalR3 antagonist, NCOA1 inh, LRH-1 inv ag, SRC3 inh)
FC(F)(F)c1ccccc1C(C#Cc1ccccc1)NCc1ccc2c(c1)OCO2 (configuration not stated)	none (no result: GalR3 antagonist, NCOA1 inh, LRH-1 inv ag, SRC3 inh)
Cc1cc(CNC(=O)c2cccc([N+](=O)[O-])c2C)c2ccccc2n1	GalR3 antagonist 32.7, COUP-TFII inh 64.2 | GalR3 conf 53.5 | HEK-CNG parental inactive | Gal4-VP16 ctr inactive | NR2F2 inh conf 55.2
Cc1ccc(CN2C(=O)CCC2C(=O)NCCCN2CCC(C)CC2)cc1 (configuration not stated)	none (no result: GalR3 antagonist) | GalR3 conf inactive | HEK-CNG parental inactive
COc1ccc(CCN2C(=O)CSC2=Nc2ccc(C(C)C)cc2)cc1OC	GalR3 antagonist 83.5, COUP-TFII inh 63.6 | GalR3 conf 96.3 | HEK-CNG parental inactive | Gal4-VP16 ctr 14.5 | NR2F2 inh conf 61.6
Cc1ccc(C(=O)N2CCN(c3ccccc3)CC2)cc1S(=O)(=O)N1CCCC1	none
COCC1CCCCN1C(=O)c1cc(COc2ccc3ncccc3c2)on1 (configuration not stated)	GalR3 antagonist 25, COUP-TFII inh 44 | GalR3 conf 93 | HEK-CNG parental inactive | Gal4-VP16 ctr inactive | NR2F2 inh conf 57
COc1cc(F)ccc1-c1cc(C(=O)NCc2cccs2)[nH]n1	none
O=C(Nc1ccncc1)c1ccc(Cl)c(S(=O)(=O)N2CCc3ccccc32)c1	GalR3 antagonist 40, COUP-TFII inh 73 | GalR3 conf 61 | HEK-CNG parental inactive | Gal4-VP16 ctr inactive | NR2F2 inh conf 60
C=CCN(c1ccccc1)S(=O)(=O)c1cccc(C(=O)NC2CCN(Cc3ccccc3)CC2)c1	GalR3 antagonist 89, COUP-TFII inh 58 | GalR3 conf 62 | HEK-CNG parental 1.4 | Gal4-VP16 ctr inactive | NR2F2 inh conf 44
COc1cc(CCCN2C(N)=NC[C@@H]2c2ccccc2)cc(OC)c1OC	none (no result: GalR3 antagonist) | GalR3 conf inactive | HEK-CNG parental inactive
CC1(C)CC2(CC(c3ccccc3)Oc3cc(O)ccc32)NC(=S)N1 (configuration not stated)	none
C#Cc1ccc(NC(=O)C2(C)CCN2C(=O)Cc2ccc(C(C)C)cc2)cc1 (configuration not stated)	GalR3 antagonist 83.5, COUP-TFII inh 56.9 | GalR3 conf 91.8 | HEK-CNG parental inactive | Gal4-VP16 ctr inactive | NR2F2 inh conf 47.2
Cc1ccc(C2CCC3(CCC(=O)N3CCOC(=O)Nc3ccc(F)cc3)CC2)cc1 (configuration not stated)	none (no result: GalR3 antagonist, NCOA1 inh, LRH-1 inv ag, SRC3 inh)

High-throughput results (PubChem)
